# According to PubChem BioAssay AID1159580 (chemical genetic matrix, 2015):
# Out of some 5,500 compounds screened, about 2,000 (36%) were called active. Another 18% or so got no clear call; they are omitted. This is one part of the list. Unmarked numbers belong to inactive results. Rule as the data show it: active = normalized growth mostly below about 0.91 (no sharp cut-off); inconclusive = no clear call, values can overlap the other calls; inactive = mostly above about 0.92.
# Test: chemical genetic growth profiling, strain panel (AID 1159580);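 also: tested at 20 µM; growth read once vehicle control cultures reached saturation at 30 °C; 1 = growth at the plate median or of vehicle wells; lower values mean less growth of the strain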
# Settings: S. cerevisiae deletion strains, growth OD
structure (smiles),measurement,setting,value
COc1cc(O)c2c(=O)c(-c3ccc(O)cc3)coc2c1,normalized growth,"locus YBR021W, strain FUR4, hits give low values",0.832 (active)
same,normalized growth,"locus YBR229C, strain ROT2, hits give low values",0.973
same,normalized growth,"locus YCL029C, strain bik1, hits give low values",0.952
same,normalized growth,"locus YDL035C, strain GPR1, hits give low values",0.89
same,normalized growth,"locus YDL074C, strain BRE1, hits give low values",0.782
same,normalized growth,"locus YDL101C, strain DUN1, hits give low values",0.942
same,normalized growth,"locus YDL134C, strain PPH21, hits give low values",0.859 (active)
same,normalized growth,"locus YDL185W, strain tfp1, hits give low values",0.972
same,normalized growth,"locus YDL192W, strain arf1, hits give low values",0.84 (active)
same,normalized growth,"locus YDR101C, strain arx1, hits give low values",0.873 (active)
same,normalized growth,"locus YDR162C, strain NBP2, hits give low values",0.853
same,normalized growth,"locus YDR318W, strain mcm21, hits give low values",0.886 (active)
same,normalized growth,"locus YDR388W, hits give low values",0.943
same,normalized growth,"locus YDR502C, strain sam2, hits give low values",0.842 (active)
same,normalized growth,"locus YEL061C, strain CIN8, hits give low values",0.93
same,normalized growth,"locus YER110C, hits give low values",0.944
same,normalized growth,"locus YER155C, strain BEM2, hits give low values",0.891 (active)
same,normalized growth,"locus YER167W, strain BCK2, hits give low values",0.853 (active)
same,normalized growth,"locus YGL078C, strain dbp3, hits give low values",0.935
same,normalized growth,"locus YGL086W, strain mad1, hits give low values",0.881 (active)
same,normalized growth,"locus YGL248W, strain PDE1, hits give low values",0.874 (active)
same,normalized growth,"locus YGR078C, strain PAC10, hits give low values",0.835 (active)
same,normalized growth,"locus YGR135W, strain pre9, hits give low values",0.817 (active)
same,normalized growth,"locus YGR252W, strain gcn5, hits give low values",0.612 (active)
same,normalized growth,"locus YHR030C, strain SLT2, hits give low values",0.916 (active)
same,normalized growth,"locus YHR079C, strain IRE1 (second series), hits give low values",0.947
same,normalized growth,"locus YHR094C, strain hxt1, hits give low values",0.959
same,normalized growth,"locus YHR129C, strain ARP1, hits give low values",0.899 (active)
same,normalized growth,"locus YHR200W, strain rpn10, hits give low values",0.894 (active)
same,normalized growth,"locus YIL066C, strain RNR3, hits give low values",0.845 (active)
same,normalized growth,"locus YIL073C, strain SPO22, hits give low values",0.818
same,normalized growth,"locus YIL125W, strain kgd1, hits give low values",0.964
same,normalized growth,"locus YIR030C, strain dcg1, hits give low values",0.938
same,normalized growth,"locus YJL095W, strain BCK1, hits give low values",0.73 (active)
same,normalized growth,"locus YJL134W, strain LCB3, hits give low values",0.984
same,normalized growth,"locus YJL168C, strain set2, hits give low values",0.947
same,normalized growth,"locus YJL187C, strain SWE1 (second series), hits give low values",0.894
same,normalized growth,"locus YJR043C, strain POL32, hits give low values",0.771 (active)
same,normalized growth,"locus YJR075W, strain HOC1, hits give low values",0.859 (active)
same,normalized growth,"locus YKL009W, strain mrt4, hits give low values",0.88
same,normalized growth,"locus YKL068W, hits give low values",0.969
same,normalized growth,"locus YKL085W, strain MDH1 (second series), hits give low values",0.948
same,normalized growth,"locus YKL085W, strain MDH1, hits give low values",0.948
same,normalized growth,"locus YKL190W, strain CNB1, hits give low values",0.961
same,normalized growth,"locus YKR001C, strain vps1, hits give low values",0.73 (active)
same,normalized growth,"locus YLR039C, strain RIC1, hits give low values",0.58 (active)
same,normalized growth,"locus YLR058C, strain SHM2, hits give low values",0.913
same,normalized growth,"locus YLR102C, strain apc9, hits give low values",0.946
same,normalized growth,"locus YLR262C, strain YPT6, hits give low values",0.552 (active)
same,normalized growth,"locus YLR268W, strain sec22, hits give low values",0.866 (active)
same,normalized growth,"locus YLR330W, strain CHS5, hits give low values",0.872 (active)
same,normalized growth,"locus YLR342W, strain FKS1 (second series), hits give low values",0.701 (active)
same,normalized growth,"locus YLR371W, strain rom2, hits give low values",0.823 (active)
same,normalized growth,"locus YLR418C, strain cdc73, hits give low values",0.61 (active)
same,normalized growth,"locus YML016C, strain PPZ1, hits give low values",0.947
same,normalized growth,"locus YML032C, strain rad52, hits give low values",0.865 (active)
same,normalized growth,"locus YML124C, strain tub3, hits give low values",0.942
same,normalized growth,"locus YMR078C, strain ctf18, hits give low values",0.954
same,normalized growth,"locus YMR223W, strain ubp8, hits give low values",0.862 (active)
same,normalized growth,"locus YMR263W, strain SAP30, hits give low values",0.884 (active)
same,normalized growth,"locus YMR307W, strain GAS1, hits give low values",0.642
same,normalized growth,"locus YNL067W, strain RPL9B, hits give low values",0.891
same,normalized growth,"locus YNL128W, strain TEP1, hits give low values",0.96
same,normalized growth,"locus YNL153C, strain GIM3, hits give low values",0.941
same,normalized growth,"locus YNL233W, strain BNI4, hits give low values",0.809 (active)
same,normalized growth,"locus YNL250W, strain rad50, hits give low values",0.957
same,normalized growth,"locus YNL271C, strain bni1, hits give low values",0.94
same,normalized growth,"locus YNL298W, strain CLA4, hits give low values",0.894 (active)
same,normalized growth,"locus YNL307C, strain MCK1, hits give low values",0.816 (active)
same,normalized growth,"locus YNR052C, strain pop2, hits give low values",0.919
same,normalized growth,"locus YOL006C, strain TOP1, hits give low values",0.489 (active)
same,normalized growth,"locus YOL012C, strain htz1",1.29
same,normalized growth,"locus YOL147C, strain pex11, hits give low values",0.877 (active)
same,normalized growth,"locus YOR061W, strain CKA2, hits give low values",0.936
same,normalized growth,"locus YOR069W, strain VPS5, hits give low values",0.94
same,normalized growth,"locus YOR136W, strain idh2, hits give low values",0.946
same,normalized growth,"locus YOR144C, strain elg1, hits give low values",0.918 (active)
same,normalized growth,"locus YOR184W, strain ser1, hits give low values",0.756 (active)
same,normalized growth,"locus YOR316C, strain cot1, hits give low values",0.945
same,normalized growth,"locus YPL055C, strain LGE1, hits give low values",0.791
same,normalized growth,"locus YPL241C, strain CIN2, hits give low values",0.97
same,normalized growth,"locus YPR119W, strain clb2, hits give low values",0.962
same,normalized growth,"locus YPR141C, strain kar3, hits give low values",0.967
same,normalized growth,"locus YPR163C, strain tif3, hits give low values",0.93
same,normalized growth,"locus YPR167C, strain met16, hits give low values",0.942
same,normalized growth,"strain wtn01, hits give low values",0.841 (active)
